# Measurements from PubChem BioAssay.
# Values joined by “and” are separate entries in the source; they are usually repeats but may differ in a detail not shown here. Equal entries are not always repeated. The list shows a part of the results. Results filed as inconclusive are left out. Active and inactive are the calls of the source.
# Legend:
# [1] = inhibitors of TNFa-induced NFkB p65 translocation, primary screen, imaging, HUVEC, MLSMR starter and 10KST1 sets (AID 438;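 active = inhibition above 20% together with a positive visual image hit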;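 also: compound added about 3h40 before a 20 min TNFalpha stimulation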;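 as to inhibition: signal is the nuclear over cytoplasmic p65 intensity ratio per well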); conditions: HUVEC TNFa-induced p65 nuclear translocation; cell count: measured here: nuclei count (cytotoxicity indicator), at 2.08 µM unless noted; inhibition: at 2 µM, stronger effect = higher value unless noted
# [2] = inhibitors of mutant huntingtin aggregation, primary screen, imaging, exon1htt(103Q)mCFP cells, high-content imaging (AID 483;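 active = visual image review flags a hit and inhibition of aggregation exceeds 20%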;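 also: compound exposure lasted 3 days before fixation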;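 as to nuclei count: percent of the per-plate median nuclei count of sample wells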); conditions: exon1htt(103Q)mCFP cell line, aggregate imaging, at 2 µM; inhibition of aggregation: stronger effect = higher value; nuclei count: measured here: cell count, toxicity
# [3] = inhibitors of E-selectin induction by TNFa, primary screen, imaging, HUVEC, immunofluorescence, MLSMR starter and 10KST1 sets (AID 487;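 active = visually confirmed hit in the image check and inhibition above 20%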;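 as to inhibition: signal is fraction of cell area covered by stained E-selectin grains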;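 as to nuclei count: 100% = median nuclei count of all wells on the same plate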); conditions: HUVEC TNFalpha-induced E-selectin immunofluorescence imaging, at 2 µM; inhibition: stronger effect = higher value; nuclei count: measured here: cell number, toxicity
# [4] = DUSP6 inhibitors restoring Erk phosphorylation by chemical complementation, primary imaging in DUSP6-transfected HeLa (AID 609;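 active = compounds giving at least 50% inhibition in the cell-based MKP-3 phosphatase rescue imaging test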;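 as to inhibition: phospho-Erk level distribution per well compared with pooled transfected vehicle control wells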); conditions: HeLa MKP-3 transfected, phospho-Erk imaging KS statistic, at 10 µM
# [5] = molecular target: Dual specificity protein phosphatase 6 (Homo sapiens) (UniProt Q16828); assay: as above; conditions: HeLa MKP-3 transfected, phospho-Erk imaging KS statistic, at 10 µM, stronger effect = higher value
# Dual specificity protein phosphatase 6 (Homo sapiens), sequence (Q16828 whole entry, looked up): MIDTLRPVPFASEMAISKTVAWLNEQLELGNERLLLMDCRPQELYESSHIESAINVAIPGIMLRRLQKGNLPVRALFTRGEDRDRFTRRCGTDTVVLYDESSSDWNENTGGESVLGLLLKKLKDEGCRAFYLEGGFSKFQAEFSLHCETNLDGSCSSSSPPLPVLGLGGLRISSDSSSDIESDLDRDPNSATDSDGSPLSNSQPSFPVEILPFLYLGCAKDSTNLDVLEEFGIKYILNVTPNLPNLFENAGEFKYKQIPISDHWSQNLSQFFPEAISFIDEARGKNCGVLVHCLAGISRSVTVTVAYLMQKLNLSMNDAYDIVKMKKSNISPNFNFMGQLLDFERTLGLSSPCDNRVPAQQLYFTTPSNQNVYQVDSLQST
# [6] = molecular target: Voltage-gated potassium channel subunit beta-2 (Rattus norvegicus) (UniProt P62483); assay: KvBeta enzyme negative modulators, primary screen, biochemical, NADPH fluorescence (AID 622;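 active = fluorescence slope higher than the sample average by over 3 SD, cut at about -0.22 in these data, passing the limit was not always enough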;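 also: slope of raw intensity against log time taken from 70 to 1610 s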); conditions: recombinant KvBeta, 4-cyanobenzaldehyde reduction, at 10 µM, stronger effect = higher value
# Voltage-gated potassium channel subunit beta-2 (Rattus norvegicus), sequence (P62483 whole entry, looked up): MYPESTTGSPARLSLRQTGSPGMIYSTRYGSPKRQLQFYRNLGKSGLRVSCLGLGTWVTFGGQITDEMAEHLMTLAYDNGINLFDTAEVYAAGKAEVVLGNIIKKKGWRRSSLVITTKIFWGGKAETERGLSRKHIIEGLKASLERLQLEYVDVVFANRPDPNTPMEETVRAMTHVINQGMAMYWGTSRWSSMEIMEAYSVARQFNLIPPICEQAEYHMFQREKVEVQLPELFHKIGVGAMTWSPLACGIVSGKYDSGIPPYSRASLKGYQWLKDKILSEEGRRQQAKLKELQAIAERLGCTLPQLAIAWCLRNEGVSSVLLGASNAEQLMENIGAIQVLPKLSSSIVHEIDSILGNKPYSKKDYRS
# [7] = molecular target: Voltage-gated potassium channel subunit beta-2 (Rattus norvegicus) (UniProt P62483); assay: KvBeta positive modulators, primary screen, biochemical, NADPH fluorescence (AID 623;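 active = NADPH fluorescence slope more negative than the mean of all samples by about 3 SD, 99.7% confidence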;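 also: fluorescence intensity change per second fitted from 20 to 320 s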); conditions: Recombinant KvBeta, NADPH fluorescence decrease slope, 10 min; at 10 µM; stronger effect = lower value
# [8] = molecular target: Alpha-2C adrenergic receptor (Homo sapiens) (UniProt P18825); assay: modulators of alpha2C/GIRK thallium flux, primary screen, cell-based, HEK293 alpha2C/GIRK1/2 (AID 624;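 active = fluorescence slope after compound addition differing from the mean of all screened samples at 99.7% confidence, in either direction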;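 also: slope of fluorescence ratio to pre-addition baseline per second over 15 to 24 s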); conditions: thallium flux BTC fluorescence, at 10 µM, actives lie on both sides
# Alpha-2C adrenergic receptor (Homo sapiens), sequence (P18825 whole entry, looked up): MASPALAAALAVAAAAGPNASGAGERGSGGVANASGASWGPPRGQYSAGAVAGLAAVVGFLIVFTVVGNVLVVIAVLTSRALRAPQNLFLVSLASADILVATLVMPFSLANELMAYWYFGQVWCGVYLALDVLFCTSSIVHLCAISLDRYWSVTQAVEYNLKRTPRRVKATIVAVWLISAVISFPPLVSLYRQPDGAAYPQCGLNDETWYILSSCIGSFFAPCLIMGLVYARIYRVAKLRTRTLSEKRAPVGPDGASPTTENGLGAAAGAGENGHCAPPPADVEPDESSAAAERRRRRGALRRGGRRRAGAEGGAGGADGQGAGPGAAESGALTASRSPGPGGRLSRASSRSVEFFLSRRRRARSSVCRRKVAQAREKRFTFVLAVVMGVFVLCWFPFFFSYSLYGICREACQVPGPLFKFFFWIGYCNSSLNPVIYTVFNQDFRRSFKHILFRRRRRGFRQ
# [9] = inhibitors of Chlamydomonas gravitaxis, primary screen, whole organism, Chlamydomonas reinhardtii, WT vs cilia-less mutant, absorbance, 96-well (AID 463189); conditions: OD600 absorbance, 2 days, at 10 µM, stronger effect = higher value;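 also: 0% = wild type cc124 cells in DMSO and 100% = ciliumless bld1 mutant cells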
# [10] = inhibitors of Sendai virus-induced IRF3 signaling, primary screen, TLR/RLR signaling modifier project, cell-based, Sendai virus stimulus, luciferase, 10K MLSCN set (AID 602276;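 active = inhibition at or above 50% at 10 µM; inactive = inhibition below 50%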;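 also: firefly luciferase from ISG56 promoter only with Renilla not read in this screen; 0% = Sendai virus plus DMSO and 100% = medium plus DMSO without virus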); conditions: HEK293 RL24 IRF3 luciferase reporter, at 10 µM, stronger effect = higher value
# [11] = inhibitors of poly I:C-induced TLR3 signaling, primary screen, cell-based, poly I:C stimulus, luciferase, 10K MLSCN set (AID 602277;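 active = inhibition of the reporter signal at or above 50%; inactive = inhibition below 50%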); conditions: HEK293-TLR3 RL24 IRF3 luciferase reporter, at 10 µM, stronger effect = higher value
# [12] = inhibitors of larval lipid processing in zebrafish, primary screen, whole organism, PED6 fluorescence, gall bladder and intestine (AID 686;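 active = a full or partial loss of lipid-probe fluorescence in the fish gall bladder, intestine or both, judged by eye; inactive = no fluorescence loss, or compound toxic to the fish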;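 also: larvae 5 to 7 days old with five fish per well; signal comes from phospholipase A2 cleavage of quenched PED6 carried via bile; overnight exposure to compound and PED6 before scoring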); conditions: Zebrafish larvae PED6 lipid processing, fluorescence scoring
# [13] = molecular target: Solute carrier family 12 member 5 (Homo sapiens) (UniProt Q9H2X9); assay: KCC2 modulators in sodium-free buffer, confirmation, cell-based, HEK293 KCC2, thallium flux, secondary assay (AID 1713;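 active = thallium flux slope above the same plate's solvent-only control mean plus 3 SD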); conditions: FluoZin2 fluorescence, at 10 µM, stronger effect = higher value
# Solute carrier family 12 member 5 (Homo sapiens), sequence (Q9H2X9 whole entry, looked up): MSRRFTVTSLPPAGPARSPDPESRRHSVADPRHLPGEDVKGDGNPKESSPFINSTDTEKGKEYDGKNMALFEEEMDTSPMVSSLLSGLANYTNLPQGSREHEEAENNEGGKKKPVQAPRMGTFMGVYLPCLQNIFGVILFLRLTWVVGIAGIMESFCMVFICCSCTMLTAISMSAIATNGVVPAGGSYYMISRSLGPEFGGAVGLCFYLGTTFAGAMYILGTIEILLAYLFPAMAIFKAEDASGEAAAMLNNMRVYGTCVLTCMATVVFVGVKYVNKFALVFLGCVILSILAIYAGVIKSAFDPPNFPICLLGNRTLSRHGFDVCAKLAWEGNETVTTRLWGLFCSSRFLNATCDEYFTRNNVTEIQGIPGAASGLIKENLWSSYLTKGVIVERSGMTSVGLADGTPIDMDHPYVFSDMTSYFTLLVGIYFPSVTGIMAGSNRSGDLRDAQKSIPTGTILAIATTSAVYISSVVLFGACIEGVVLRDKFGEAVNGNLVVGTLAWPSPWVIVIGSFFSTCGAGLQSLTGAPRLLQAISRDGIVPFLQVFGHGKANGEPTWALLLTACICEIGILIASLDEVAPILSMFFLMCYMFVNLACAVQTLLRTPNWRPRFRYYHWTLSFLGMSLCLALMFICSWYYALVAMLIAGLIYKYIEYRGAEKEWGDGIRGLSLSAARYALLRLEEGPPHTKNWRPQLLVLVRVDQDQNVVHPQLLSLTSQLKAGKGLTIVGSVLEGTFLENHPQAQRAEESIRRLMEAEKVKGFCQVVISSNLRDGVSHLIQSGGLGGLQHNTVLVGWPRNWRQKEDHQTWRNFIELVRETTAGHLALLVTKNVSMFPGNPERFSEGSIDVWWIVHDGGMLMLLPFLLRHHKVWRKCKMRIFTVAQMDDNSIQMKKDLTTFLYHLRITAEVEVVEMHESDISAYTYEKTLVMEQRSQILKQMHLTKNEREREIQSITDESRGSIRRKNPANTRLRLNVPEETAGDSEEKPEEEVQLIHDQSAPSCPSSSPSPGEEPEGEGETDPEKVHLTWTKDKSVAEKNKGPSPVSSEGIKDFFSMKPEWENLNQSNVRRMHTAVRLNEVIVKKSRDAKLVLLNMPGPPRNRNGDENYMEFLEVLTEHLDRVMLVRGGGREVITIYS
# PubChem AID 1714 = conditions: HEK293-KCC2 + bumetanide/ouabain, thallium flux FluoZin2; at 10 µM; stronger effect = higher value
# [14] = molecular target: Solute carrier family 12 member 5 (Homo sapiens) (UniProt Q9H2X9); assay: KCC2 modulators without ouabain present, confirmation, cell-based, HEK293 KCC2, thallium flux, FluoZin2, secondary assay 2 (AID 1715;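 active = thallium flux slope more than 3 SD above or below the plate's solvent-only control mean, mostly below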;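 also: raw slope with 0.1% DMSO as baseline and bumetanide as block control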); conditions: HEK293-KCC2, thallium flux FluoZin2 fluorescence; at 10 µM; actives lie on both sides
# [15] = thallium flux modulation in parental HEK cells, confirmation, counter-screen for KCC2 modulator project, cell-based, counterscreen 1 (AID 1716;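 active = thallium flux rate significantly above the same plate's solvent-only control wells, beyond their mean plus 3 SD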); conditions: HEK293 parental cells, thallium flux FluoZin2, ouabain; at 10 µM; baseline-ratio fluorescence slope, 10–20 s after thallium
# [16] = molecular target: Solute carrier family 12 member 5 (Homo sapiens) (UniProt Q9H2X9); assay: KCC2 inhibitors and activators, ouabain retest, confirmation, HEK-KCC2 cells (AID 1717;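 active = thallium flux slope beyond 3 SD from same-plate DMSO control mean in most replicates, usually higher, sometimes lower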;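 also: slope of initial-normalized fluorescence between seconds 10 and 20 after thallium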); conditions: HEK293-KCC2, thallium flux FluoZin2 fluorescence, at 10 µM, bidirectional: low = inhibitor, high = activator
# [17] = native HEK Tl+ uptake effects, second counter-screen – HEK cells, counterscreen 2, counter-screen for KCC2 modulator project, confirmation (AID 1718;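 active = thallium flux slope above the same plate's solvent-control mean plus 3 SD in both duplicate wells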;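 also: run without ouabain in cells lacking the KCC2 cotransporter; slope of fluorescence scaled to its starting value between 10 and 20 s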); conditions: HEK293 parental, thallium flux FluoZin-2 fluorescence slope; at 10 µM
# [18] = measured here: cell density z-score
# [19] = measured here: nuclear c-Myc green intensity z-score
# [20] = measured here: nuclear pErk red intensity z-score, stronger effect = higher value
smiles,measurement,setting,value
CC(C)[C@H]1C(=O)N2CCC[C@H]2[C@]2(O)O[C@](NC(=O)[C@@H]3C=C4c5cccc6[nH]cc(c56)C[C@H]4N(C)C3)(C(C)C)C(=O)N12,cell count,[1],501
same,inhibition,[1],1.6% (inactive)
same,inhibition of aggregation,[2],-14% (inactive)
same,nuclei count,[2],110%
same,inhibition,[3],-84.6% (inactive)
same,nuclei count,[3],122%
same,z-score,[4]; [18],-1.33
same,z-score,[4]; [19],-1
same,z-score,[4]; [20],0.393
same,inhibition,[5],3.59% (inactive)
same,fluorescence slope,[6],-0.451 (inactive)
same,NADPH fluorescence slope,[7],-1.8e-05 (inactive)
same,slope,[8],0.0044 (inactive)
same,inhibition,[9],13.5% (inactive)
same,inhibition,[10],10.2% (inactive)
same,inhibition,[11],18.2% (inactive)
C=CCn1c(O)c(C=NCCN(C)C)c(=O)[nH]c1=O,cell count,[1],342
same,inhibition,[1],-5% (inactive)
same,inhibition of aggregation,[2],-0.9% (inactive)
same,nuclei count,[2],97.7%
same,inhibition,[3],9.5% (inactive)
same,nuclei count,[3],97.2%
same,z-score,[4]; [18],0.486
same,z-score,[4]; [19],-0.511
same,z-score,[4]; [20],-0.0175
same,inhibition,[5],19.3% (inactive)
same,fluorescence slope,[6],-0.462 (inactive)
same,NADPH fluorescence slope,[7],-0.000118 (inactive)
same,slope,[8],0.00873 (inactive)
same,outcome,[12],inactive
same,inhibition,[9],-19.1% (inactive)
same,inhibition,[10],-1.86% (inactive)
same,inhibition,[11],-11.3% (inactive)
O=C(CSC1c2ccccc2-c2ccccc21)N/N=C/c1ccccc1,normalised thallium flux (F/F0 slope),[13],0.00922 (inactive)
same,normalized thallium flux,PubChem AID 1714,0.00567 (inactive)
same,normalized thallium flux,[14],0.0321 (inactive)
same,thallium flux rate (normalised fluorescence),[15],0.00741 (inactive)
same,"raw Tl+ flux slope (below DMSO = inhibition, above = activation)",[16],0.02 (inactive)
same,thallium flux slope,[17],0.0112 (active)
CC[N+]1(C)CCCC(OC(=O)C(O)(c2ccccc2)c2ccccc2)C1 (centres undefined),cell count,[1],672
same,inhibition,[1],-11.6% (inactive)
same,inhibition of aggregation,[2],-2.7% (inactive)
same,nuclei count,[2],107%
same,inhibition,[3],-116% (inactive)
same,nuclei count,[3],119%
same,z-score,[4]; [18],1.46
same,z-score,[4]; [19],-0.0245
same,z-score,[4]; [20],-0.802
same,inhibition,[5],5.42% (inactive)
same,fluorescence slope,[6],-0.46 (inactive)
same,NADPH fluorescence slope,[7],-4.6e-05 (inactive)
same,slope,[8],0.0046 (inactive)
same,outcome,[12],inactive
same,inhibition,[9],-2.15% (inactive)
same,inhibition,[10],-2.74% (inactive)
same,inhibition,[11],37.1% (inactive)
C=C1CC[C@@]2(O)[C@H]3Cc4ccc(O)c5c4[C@@]2(CCN3CC2CC2)[C@H]1O5,cell count,[1],527
same,inhibition,[1],0.1% (inactive)
same,inhibition of aggregation,[2],-9.9% (inactive)
same,nuclei count,[2],99.2%
same,inhibition,[3],-20.4% (inactive)
same,nuclei count,[3],109%
same,z-score,[4]; [18],0.737
same,z-score,[4]; [19],1.29
same,z-score,[4]; [20],-0.809
same,inhibition,[5],14.6% (inactive)
same,fluorescence slope,[6],-0.469 (inactive)
same,NADPH fluorescence slope,[7],-4e-05 (inactive)
same,slope,[8],0.00496 (inactive)
same,outcome,[12],inactive
same,inhibition,[9],-15.6% (inactive)
same,inhibition,[10],-6.04% (inactive)
same,inhibition,[11],25% (inactive)
CC(C)[C@@]1(NC(=O)[C@@H]2C=C3c4cccc5[nH]cc(c45)C[C@H]3N(C)C2)O[C@@]2(O)[C@@H]3CCCN3C(=O)[C@H](Cc3ccccc3)N2C1=O,cell count,[1],584
same,inhibition,[1],-0.4% (inactive)
same,inhibition of aggregation,[2],7.1% (inactive)
same,nuclei count,[2],99.7%
same,inhibition,[3],-22.9% (inactive)
same,nuclei count,[3],114%
same,z-score,[4]; [18],0.234
same,z-score,[4]; [19],0.806
same,z-score,[4]; [20],-0.53
same,inhibition,[5],10.2% (inactive)
same,fluorescence slope,[6],-0.477 (inactive)
same,NADPH fluorescence slope,[7],-1e-05 (inactive)
same,slope,[8],0.00405 (inactive)
same,inhibition,[9],1.14% (inactive) and 21.5% (inactive)
same,inhibition,[10],22% (inactive)
same,inhibition,[11],13.1% (inactive)
